# IL1B secr inh: qHTS for Inhibitors of Inflammasome Signaling: IL-1-beta AlphaLISA Primary Screen | activity change, % at 57.5 µM | actives 4.7% (n = 360,000) | THP-1 LPS/ATP IL-1B secretion, AlphaLISA, 16 h; hits give low values | AID 743279, 2014; in the data active means activity change below about -50%; inconclusive means mostly about -30% to -49%
#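 THP-1 cells pretreated 1 hr with compounds (up to 57.5 uM final), then stimulated with LPS (250 ng/mL final) plus ATP (1.25 mM final); secreted IL-1B measured by AlphaLISA after 16 hr, decreased signal indicating inhibition.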
# TDP1 cell noCPT: qHTS for Inhibitors of human tyrosyl-DNA phosphodiesterase 1 (TDP1): qHTS in cells in absence of CPT; DT40 Tdp1-/- hTDP1 cells, no CPT, ATP luminescence, 48 h; Potency, µM (top dose mostly 46.2 µM), without a hit: at the highest dose activity change, negative = growth inhibition, hits mostly inhibitors; actives 15% (n = 420,000); further: potency means the concentration at half of the fitted maximal effect; nearly all actives have a fitted effect of over 55% in size
#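 Growth kinetics read by CellTiter-Glo luminescence after ≥48 hr at 37 °C. Cells: DT40 Tdp1-/- stably carrying human TDP1, 400 per well, compound exposure in the absence of CPT (DMSO vehicle).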
# 12-LOX inh: Primary qHTS assay for inhibitors of human arachidonate 12S-lipoxygenase (ALOX12): Round 2; Polyunsaturated fatty acid lipoxygenase ALOX12 (Homo sapiens), P18054; purified 12hLO, xylenol orange hydroperoxide absorbance; Potency, µM (series often up to 108 µM), inactives show top-dose activity change, negative = inhibition, most hits filed as inhibitors; actives 1.1% (n = 580,000); AID 1671190, 2021; further: potency means the concentration at half of the fitted maximal effect
# Target sequence (P18054 whole entry, looked up): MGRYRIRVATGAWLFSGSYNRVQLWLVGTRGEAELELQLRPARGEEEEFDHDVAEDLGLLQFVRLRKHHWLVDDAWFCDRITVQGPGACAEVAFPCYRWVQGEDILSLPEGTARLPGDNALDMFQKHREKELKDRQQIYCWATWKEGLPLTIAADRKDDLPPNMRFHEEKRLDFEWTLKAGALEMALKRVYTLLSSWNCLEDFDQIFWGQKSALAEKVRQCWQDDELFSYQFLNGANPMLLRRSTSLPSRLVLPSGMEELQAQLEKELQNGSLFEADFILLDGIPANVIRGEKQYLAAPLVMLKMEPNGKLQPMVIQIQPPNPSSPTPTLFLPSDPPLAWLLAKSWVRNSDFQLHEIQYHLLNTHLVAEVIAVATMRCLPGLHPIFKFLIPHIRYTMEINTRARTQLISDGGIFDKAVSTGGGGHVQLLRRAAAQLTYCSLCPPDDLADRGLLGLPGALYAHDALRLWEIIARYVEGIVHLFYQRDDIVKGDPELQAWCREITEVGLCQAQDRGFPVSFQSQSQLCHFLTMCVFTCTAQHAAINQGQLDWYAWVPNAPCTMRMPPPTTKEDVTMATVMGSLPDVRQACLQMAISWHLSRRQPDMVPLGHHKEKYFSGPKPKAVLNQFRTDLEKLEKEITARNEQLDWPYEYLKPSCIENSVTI
#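 Hydroperoxide product was detected by ferrous iron/xylenol orange as the 573 to 405 nm absorbance ratio. Arachidonic acid at 40 uM (final) was turned over for 30 min at room temperature by 150 nM human 12hLO, pH 7.0 Hepes buffer, after 15 min compound preincubation.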
# HT1080-NT tox: qHTS for induction of synthetic lethality in tumor cells producing 2HG: qHTS for the HT-1080-NT fibrosarcoma cell line. HT-1080-NT fibrosarcoma viability, CellTiter-Glo ATP luminescence, 48 h. Potency, µM (series often up to 46.1 µM), inactives show at the top dose activity, negative = less viability, actives largely listed as cytotoxic. actives 1.6% (n = 360,000). AID 686970, 2013;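 further: NT is the 2HG producing partner of a matched IDH1 knockdown line; potency means the concentration at half of the fitted maximal effect; 0% = DMSO-treated cells and -100% = media-only wells without cells; nearly all actives have a fitted effect of over 55% in size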
#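 Viability by CellTiter-Glo luminescence after 48 h compound exposure at 37C of HT-1080-NT cells (750/well, RPMI, 5% FBS). % activity scaled between DMSO wells and medium-only wells, then curve-fitted and categorized by curve class.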
# TDP1 cell CPT: qHTS for Inhibitors of human tyrosyl-DNA phosphodiesterase 1 (TDP1): qHTS in cells in presence of CPT; chicken DT40 Tdp1-/-;hTDP1 cells + 20 nM CPT, ATP luminescence, 48 h; Potency, µM (highest dose often 46.2 µM), inactives show at the top dose activity change, negative = growth inhibition, hits mostly inhibitors; actives 12% (n = 420,000); further: potency means the concentration at half of the fitted maximal effect; nearly all actives have a fitted effect of over 55% in size
#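 Cell growth measured by CellTiter-Glo luminescence after a minimum 48 h, 37 C compound exposure with 20 nM CPT in Tdp1-knockout DT40 cells stably expressing hTDP1, seeded 400/well; qHTS titration format.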
# HT1080 IDH1KD tx: qHTS for induction of synthetic lethality in tumor cells producing 2HG: qHTS for the HT-1080-IDH1KD cell line. Potency, µM (top dose mostly 46.1 µM), for inactives: at the top dose activity, negative = toxicity, hits mostly cytotoxic. HT-1080 IDH1 knockdown viability, ATP luminescence, 48 h. AID 686971, 2013. actives 2% (n = 360,000);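 further: potency means the concentration at half of the fitted maximal effect; 0% = DMSO wells and -100% = cell-free medium wells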
#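 Knockdown cells (IDH1KD HT-1080) received compounds 2 h after plating at 750 cells/well and were kept 48 h at 37 °C in 5% FBS RPMI. A CellTiter-Glo luminescence read gave % activity for curve fitting.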
# The depositor's hits bear a star; ? = inconclusive; · = no result given; [ ] = dose if it differs, or a comment. The entries come from a sample that favours hits as a whole. Unless noted, the call rests on the fitted dose curve; in most records, active means well fitted curve in the direction sought with a large enough effect; inconclusive means small, poorly fitted or top-dose-only effect, or another doubt; inactive means no such curve, though single readings can be large; an effect the other way counts as inactive or inconclusive. Unless noted, on the % scale 0 is the no-effect control and ±100 the full control effect.
SMILES,IL1B secr inh,TDP1 cell noCPT,12-LOX inh,HT1080-NT tox,TDP1 cell CPT,HT1080 IDH1KD tx
CCCN1Cc2cccc(C(=O)NC(CC(=O)OCC)c3ccc(OC(C)C)cc3)c2C1=O (stereo unspecified),30,21µM*,-4%,-15%,?,-9%
O=C(N/N=C/c1ccc(O)cc1)c1csc2c1CCCC2,-62*,?,2%,-17%,16%,-18%
CCOc1cc(C(=O)Nc2cnc3ccccc3c2)ccc1OC,·,·,-5%,·,·,·
Cc1ccc2nc(CO[C@H]3CN(Cc4ccc(C(F)(F)F)cc4)C[C@H]3F)[nH]c2c1,·,·,24%[176 µM],·,·,·
O=C(Cc1ccccc1)NC(NC(=S)Nc1cc(Cl)ccc1Cl)C(Cl)(Cl)Cl (stereo unspecified),24,23µM*,4%,-14%,-26%,-24%
Cc1ccc(N2CCC(NC(=O)Cc3ccccc3Cl)C2=O)cc1 (stereo unspecified),·,·,-12%,·,·,·
CC(C)c1noc(-c2cn(C3CCCN(C(=O)c4ccccc4)C3)nn2)n1 (stereo unspecified),·,·,12%,·,·,·
COc1cccc(NC(=O)c2nn(-c3cccc(OC)c3)c(=O)c3ccccc23)c1,·,·,2%,·,·,·
CC(=O)Oc1c(C)c(OC(C)=O)c2c(c1C(C)=O)OC1CC(=O)C(C(C)=O)=C(O)C21C (stereo unspecified),16,?,28µM*,-11%,?,-22%
Cc1ccc(C2Cn3nnc(C(=O)N4CCC(C(=O)Nc5ccc(F)c(Cl)c5)CC4)c3CO2)cc1 (stereo unspecified),·,·,7%,·,·,·
COc1ccccc1CC(=O)N1CCN(c2ccc([N+](=O)[O-])cc2)CC1,?,9.2µM*,0%,-11%,15µM*,-8%
CCCCOC(=O)c1ccc(Nc2nc3ccccc3c3nnc(C)n23)cc1,·,21µM*,-23%,·,16µM*,·
CCCNC(=O)C1(C)CCCN(C(=O)c2ccccc2OC(F)(F)F)C1 (stereo unspecified),6,-17%,-19%,29%,11%,11%
COc1ccc(C(=O)N2CC[C@H]3C(=O)NCCCCCCN(Cc4ccncc4)[C@@H]3C2)cc1F,·,·,122%,·,·,·
CC(C)=CCC/C(C)=C/COC=O,·,·,-4%[176 µM],·,·,·
Cc1cc(NC(=O)/C=C/c2ccc(F)cc2)n(-c2nc3ccccc3[nH]2)n1,7,15µM*,-8%,-13%,?,-3%
CC(=O)NC/C(C)=N\Nc1ccc([N+](=O)[O-])cc1,-23,?,?,4.6µM*,?,3.7µM*
O=C(c1ccc(C(F)(F)F)cc1)N1CCC(=O)N([C@H](COCc2ccc(C(F)(F)F)cc2)Cc2ccccc2)CC1,0,?,?,?,23µM*,?
COCCOC(=O)c1c(C)oc2ccc(O)c(CN3CCC(C)CC3)c12 (tested in a mixture with another compound),-52*,?,7%,-5%,?,-2%
O=C1/C(=C/c2cccnc2)Oc2cc(OS(=O)(=O)c3ccc(F)cc3)ccc21,-22,?,6%,-5%,10µM*,4%
CCOc1ccc(N(CC(=O)Nc2ccccc2OCC)S(=O)(=O)c2c(C)noc2C)cc1,53,3.3µM*,1%,2.3µM*,5.2µM*,2.3µM*
CCC1(CC)Cc2ccccc2-c2nc(-c3ccccc3)oc(=O)c21,6,16µM*,·,5%,?,-2%
CCc1ccc(-c2nc(CN3CCC(C(=O)NCc4ccc(F)cc4)CC3)c(C)o2)cc1,-19,?,-25%,-8%,?,3%
CCc1sc(Nc2cccc(C)c2)nc1-c1cc2cccc(OC)c2oc1=O,·,21µM*,-22%,·,?,·
CCOC(=O)[C@]12CCCC=C1N(CCC1=CCCCC1)C(=O)[C@H](CC(=O)NCCC(C)C)C2,-20,12µM*,?,?,15µM*,?
SMILES,IL1B secr inh,TDP1 cell noCPT,12-LOX inh,HT1080-NT tox,TDP1 cell CPT,HT1080 IDH1KD tx
CC(Oc1ccc(Br)cc1Cl)C(=O)Nc1ccncc1 (stereo unspecified),?,5.2µM*,-8%,?,8.2µM*,16µM*
CCc1cc(Cn2nc(-c3ccccc3)cc2C(=O)NCc2ccccc2OC)on1,?,21µM*,-18%,4%,?,-4%
CCCCCCNC(=O)OC12CN(C(=O)OC(C)C)N(C(=O)OC(C)C)CC1(O)CN(S(=O)(=O)c1ccc(C)cc1)C2 (stereo unspecified),-26,21µM*,-24%,-28%,?,?
COc1ccc(C(C)=O)c(OCc2ccc(C#N)cc2)c1,·,·,-1%,·,·,·
O=c1[nH]c(=O)n(-c2ccccc2F)c2c1CN(Cc1ccco1)CN2,·,·,-1%,·,·,·
COc1ccc2[nH]c3c(c2c1)CCN1C(=O)N([C@@H](C)C(=O)NCc2ccc(F)cc2)C(=O)[C@]31C,-13,?,44%,-1%,-12%,0%
CCOc1ccc(-n2nc3ccc(N)cc3n2)cc1,1,?,49%,4%,-18%,1%
O=C(c1ccncc1)N1CCC(n2cc(-c3nc(-c4ccccc4)no3)nn2)CC1,·,·,41%,·,·,·
CCOc1ccc(NC(=O)c2ccncc2)cc1,-8,-7%,0%,13%,-10%,6%
CCCN(CCC)c1ccc(/C=C/c2sc3ccccc3[n+]2CCCCI)cc1,·,0.32µM*,·,·,0.32µM*,·

# High-throughput results: PubChem BioAssay, National Center for Advancing Translational Sciences (NCATS)
